The text below walks through data of PubChem BioAssay.

Test [1] can be described thus: inhibitors of TNFa-induced NFkB p65 translocation, primary screen, imaging, HUVEC, MLSMR starter and 10KST1 sets (AID 438;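 active = inhibition above 20% together with a positive visual image hit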;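 also: compound added about 3h40 before a 20 min TNFalpha stimulation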;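 as to inhibition: signal is the nuclear over cytoplasmic p65 intensity ratio per well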). To be noted: HUVEC TNFa-induced p65 nuclear translocation; cell count: measured here: nuclei count (cytotoxicity indicator), at 2.08 µM; inhibition: at 2 µM, stronger effect = higher value, 0% TNFa-plus-vehicle, 100% no-TNFa wells.
Test [2] can be described thus: inhibitors of mutant huntingtin aggregation, primary screen, imaging, exon1htt(103Q)mCFP cells, high-content imaging (AID 483).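 Also: compound exposure lasted 3 days before fixation.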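 As to nuclei count: percent of the per-plate median nuclei count of sample wells.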 To be noted: exon1htt(103Q)mCFP cell line, aggregate imaging, at 2 µM; inhibition of aggregation: stronger effect = higher value; nuclei count: measured here: cell count, toxicity.
A short description of test [3]: inhibitors of E-selectin induction by TNFa, primary screen, imaging, HUVEC, immunofluorescence, MLSMR starter and 10KST1 sets (AID 487;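 active = visually confirmed hit in the image check and inhibition above 20%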;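 as to inhibition: signal is fraction of cell area covered by stained E-selectin grains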;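 as to nuclei count: 100% = median nuclei count of all wells on the same plate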). To be noted: HUVEC TNFalpha-induced E-selectin immunofluorescence imaging, at 2 µM; inhibition: stronger effect = higher value; nuclei count: measured here: cell number, toxicity.
Test [4] has as its target Voltage-gated potassium channel subunit beta-2 (Rattus norvegicus) (UniProt P62483). Nature of the test: KvBeta enzyme negative modulators, primary screen, biochemical, NADPH fluorescence (AID 622;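 active = fluorescence slope higher than the sample average by over 3 SD, cut at about -0.22 in these data, passing the limit was not always enough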;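 also: slope of raw intensity against log time taken from 70 to 1610 s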). To be noted: recombinant KvBeta, 4-cyanobenzaldehyde reduction, at 10 µM, stronger effect = higher value.
The target is the same in test [5]. The test can be described thus: KvBeta positive modulators, primary screen, biochemical, NADPH fluorescence (AID 623;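 active = NADPH fluorescence slope more negative than the mean of all samples by about 3 SD, 99.7% confidence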;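 also: fluorescence intensity change per second fitted from 20 to 320 s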). To be noted: Recombinant KvBeta, NADPH fluorescence decrease slope, 10 min; at 10 µM; stronger effect = lower value.
Test [6] deals with Alpha-2C adrenergic receptor (Homo sapiens) (UniProt P18825). Nature of the test: modulators of alpha2C/GIRK thallium flux, primary screen, cell-based, HEK293 alpha2C/GIRK1/2 (AID 624;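 active = fluorescence slope after compound addition differing from the mean of all screened samples at 99.7% confidence, in either direction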;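 also: slope of fluorescence ratio to pre-addition baseline per second over 15 to 24 s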). To be noted: thallium flux BTC fluorescence, at 10 µM, actives lie on both sides.
The nature of test [7]: inhibitors of Sendai virus-induced IRF3 signaling, primary screen, TLR/RLR signaling modifier project, cell-based, Sendai virus stimulus, luciferase, 10K MLSCN set (AID 602276;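 active = inhibition at or above 50% at 10 µM; inactive = inhibition below 50%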;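 also: firefly luciferase from ISG56 promoter only with Renilla not read in this screen; 0% = Sendai virus plus DMSO and 100% = medium plus DMSO without virus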). To be noted: HEK293 RL24 IRF3 luciferase reporter, at 10 µM, stronger effect = higher value.
Test [8] in a line: inhibitors of poly I:C-induced TLR3 signaling, primary screen, cell-based, poly I:C stimulus, luciferase, 10K MLSCN set (AID 602277;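 active = inhibition of the reporter signal at or above 50%; inactive = inhibition below 50%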). To be noted: HEK293-TLR3 RL24 IRF3 luciferase reporter, at 10 µM, stronger effect = higher value. Background: In a reporter assay the amount or activity of a reporter protein is the signal.

Activity calls are given as the source filed them.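 The calls were made as follows, unless noted: active = visual image review flags a hit and inhibition of aggregation exceeds 20%; inconclusive = visual hit but inhibition at or below 20%; inactive = no hit on visual image review.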

Sequence of Voltage-gated potassium channel subunit beta-2 (Rattus norvegicus) (P62483 whole entry, looked up): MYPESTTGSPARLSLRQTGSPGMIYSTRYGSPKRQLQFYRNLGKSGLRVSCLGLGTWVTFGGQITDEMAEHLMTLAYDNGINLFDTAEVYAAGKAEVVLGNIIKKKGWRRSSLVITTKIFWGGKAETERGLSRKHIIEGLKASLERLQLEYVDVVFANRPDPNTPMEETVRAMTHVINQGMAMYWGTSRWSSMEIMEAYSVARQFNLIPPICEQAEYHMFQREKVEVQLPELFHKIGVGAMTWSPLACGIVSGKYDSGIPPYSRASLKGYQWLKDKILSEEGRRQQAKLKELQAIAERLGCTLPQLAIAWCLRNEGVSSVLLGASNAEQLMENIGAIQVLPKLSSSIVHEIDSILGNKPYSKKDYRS
Sequence of Alpha-2C adrenergic receptor (Homo sapiens) (P18825 whole entry, looked up): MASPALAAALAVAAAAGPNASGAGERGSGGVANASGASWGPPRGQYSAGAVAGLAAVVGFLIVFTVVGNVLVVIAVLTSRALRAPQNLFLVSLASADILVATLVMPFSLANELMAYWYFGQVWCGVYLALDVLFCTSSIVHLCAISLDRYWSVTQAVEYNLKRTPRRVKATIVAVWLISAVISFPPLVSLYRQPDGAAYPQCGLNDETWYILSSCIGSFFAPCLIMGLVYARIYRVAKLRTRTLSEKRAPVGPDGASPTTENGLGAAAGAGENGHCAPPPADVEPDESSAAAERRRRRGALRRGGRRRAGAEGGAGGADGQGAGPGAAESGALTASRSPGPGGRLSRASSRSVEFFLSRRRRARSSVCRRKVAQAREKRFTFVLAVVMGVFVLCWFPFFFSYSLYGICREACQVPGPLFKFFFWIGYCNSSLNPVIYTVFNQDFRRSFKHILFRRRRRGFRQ

Take `COC(=O)c1ccc(-n2nnnc2SCc2nn[nH]n2)cc1`: in test [1], the cell count is 543. For the same compound, the inhibition – broadly, the drop in the measured response relative to a control, in per cent – in test [1] was -7.8% (inactive); in test [3], -29% (inactive); in test [7], -8.25% (inactive); in test [8], -3.28% (inactive). For the same compound, in test [2], the inhibition of aggregation is -11.5% (inactive). Also, the nuclei count in test [2] came out at 99.6%; in test [3], 130%. In addition, in test [4], the fluorescence slope is -0.35 (inactive). In addition, the NADPH fluorescence slope in test [5] was 1.4e-05 (inactive). Also, the slope in test [6] is 0.00668 (inactive).

As for `CC1Cc2nc(SCC(=O)Nc3ccc4c(c3)OCO4)n(-c3ccc(F)cc3)c(=O)c2S1` (stereo not given), the cell count in test [1] was determined as 680. Besides, the inhibition was -23.4% (inactive) in test [1], -32.8% (inactive) in test [3], -0.186% (inactive) in test [7] and 51.2% (active) in test [8]. Further, the inhibition of aggregation in test [2] was -2.5% (inactive). The nuclei count in test [2] worked out at 102%; in test [3], 107%. Also, the fluorescence slope in test [4] was -0.401 (inactive). For the same compound, the NADPH fluorescence slope in test [5] was -6.4e-05 (inactive). For the same compound, the slope in test [6] was 0.00514 (inactive).

`CCOC(=O)N1CCC(c2cc(=O)n3[nH]c(C)c(-c4ccc(F)cc4)c3n2)CC1`: the cell count in test [1] worked out at 743. The inhibition is -13.4% (inactive) in test [1], -82.2% (inactive) in test [3], 11.5% (inactive) in test [7] and 31% (inactive) in test [8]. The inhibition of aggregation in test [2] is -25.8% (inactive). The nuclei count in test [2] stood at 120%; in test [3], 119%. Also, the fluorescence slope in test [4] is -0.589 (inactive). Besides, in test [5], the NADPH fluorescence slope is 1.5e-07 (inactive). The slope in test [6] is 0.00863 (inactive).

For the compound `COc1cccc2cc(C(=O)N3CCN(c4ccc(C)cc4C)CC3)c(=O)oc12`, in test [1], the cell count worked out at 800. The inhibition in test [1] is -3.4% (inactive); in test [3], -30.2% (inactive); in test [7] it was -9.04% (inactive); in test [8], 5.89% (inactive). The inhibition of aggregation in test [2] was -43.1% (inactive). Moreover, the nuclei count in test [2] came out at 116%; in test [3], 110%. Also, the fluorescence slope in test [4] is -0.565 (inactive). In addition, the NADPH fluorescence slope in test [5] was -1.5e-05 (inactive). Besides, in test [6], the slope was 0.00579 (inactive).

Turning to `CC(=O)Nc1ccc(OCC(O)CN2CCN(c3cccc(Cl)c3)CC2)cc1` (stereo not given), the cell count in test [1] stood at 469. For the same compound, the inhibition was 7% (inactive) in test [1], -27.1% (inactive) in test [3], 3.23% (inactive) in test [7] and 21.4% (inactive) in test [8]. In test [2], the inhibition of aggregation was -19.8% (inactive). For the same compound, the nuclei count in test [2] and in test [3] was 115% throughout. Also, the fluorescence slope in test [4] was -0.481 (inactive). For the same compound, the NADPH fluorescence slope in test [5] is -4.2e-05 (inactive). In test [6], the slope is 0.00626 (inactive).

Turning to `CCOC(=O)C1=C(c2ccccc2)NC(=O)NC1c1ccc(N(C)C)cc1` (stereo not given), the cell count in test [1] turned out to be 363. Besides, the inhibition in test [1] was -0.5% (inactive); in test [3], -131% (inactive); in test [7], 12.6% (inactive); in test [8], 29.3% (inactive). Besides, the inhibition of aggregation in test [2] is 14.6% (inactive). In addition, the nuclei count was found to be 86.7% in test [2] and 118% in test [3]. Besides, in test [4], the fluorescence slope is -0.439 (inactive). In test [5], the NADPH fluorescence slope is -4.5e-05 (inactive). Besides, the slope in test [6] is 0.00395 (inactive).

Consider `Nn1c(Cc2ccccc2F)nnc1SCC(=O)N1CC(=O)Nc2ccccc21`, for which the cell count in test [1] came to 324. The inhibition was 20.7% (inactive) in test [1], -11.5% (inactive) in test [3], 11.5% (inactive) in test [7] and 36.8% (inactive) in test [8]. Moreover, in test [2], the inhibition of aggregation was 11.9% (inactive). The nuclei count in test [2] amounted to 107%; in test [3], 105%. Also, the fluorescence slope in test [4] is -0.39 (inactive). The NADPH fluorescence slope in test [5] is 6.9e-08 (inactive). Besides, the slope in test [6] is 0.00403 (inactive).

As for `CCc1nnc(NC(=O)c2cc3ccccc3oc2=O)s1`, in test [1], the cell count came out at 597. Further, the inhibition was -9.6% (inactive) in test [1], -67.3% (inactive) in test [3], -9.54% (inactive) in test [7] and -77.5% (inactive) in test [8]. Also, the inhibition of aggregation in test [2] is 15.7% (inactive). Also, the nuclei count in test [2] was 96.9%; in test [3], 96.3%. In addition, the fluorescence slope in test [4] is -0.57 (inactive). Moreover, in test [5], the NADPH fluorescence slope is -2e-05 (inactive). Besides, the slope in test [6] is 0.00433 (inactive).

With `Cc1onc(-c2ccccc2Cl)c1C(=O)NCCn1c(C)cc2ccccc21`, the cell count in test [1] came to 677. Also, the inhibition is 9% (inactive) in test [1], -37.1% (inactive) in test [3], 15.6% (inactive) in test [7] and 36.3% (inactive) in test [8]. The inhibition of aggregation in test [2] was 7.9% (inactive). In addition, the nuclei count in test [2] stood at 79.4%; in test [3], 124%. Besides, the fluorescence slope in test [4] is -0.419 (inactive). Besides, the NADPH fluorescence slope in test [5] was -1.5e-05 (inactive). Also, the slope in test [6] was 0.00456 (inactive).

In the case of `CCn1c2ccccc2c2cc(Nc3cc(C)nc4ncnn34)ccc21`, the cell count in test [1] turned out to be 513. For the same compound, the inhibition is 8.5% (inactive) in test [1], -104% (inactive) in test [3], 68.5% (active) in test [7] and 87.2% (active) in test [8]. Further, in test [2], the inhibition of aggregation is 7.5% (inactive). The nuclei count in test [2] came out at 3%; in test [3], 65.1%. Moreover, the fluorescence slope in test [4] was -0.527 (inactive). Moreover, the NADPH fluorescence slope in test [5] was 7.4e-07 (inactive). Moreover, the slope in test [6] is 0.00558 (inactive).
